Data on 40 molecules can be found in PubChem BioAssay AID602476 (National Center for Advancing Translational Sciences (NCATS), 2012).

Results filed as inconclusive are left out. Activity calls are given as the source filed them. The call rests on the fitted dose curve; in most records, active means well fitted activation curve with a large enough effect; inconclusive means small, poorly fitted or top-dose-only effect; inactive means flat fitted curve, though single readings scatter.

The experiment can be described thus: FLuc inhibitory activity for the follow-up compounds in a cell-based translational read-through assay. The note with it: GripTite 293 FLucUGA read-through, luminescence, 48 h; series mostly up to 38.3 µM; activation (read-through/stabilization): at the top concentration. From the text: NCGC Assay Overview: Firefly (Photinus pyralis) luciferase is one of the most commonly used transcriptional reporters. It is considered one of the more dynamically responsive reporters - that is, responsive to changes in reporter transcription - as it requires no post-translational modifications and is enzymatically active directly after protein synthesis (Wood, 1998). With no endogenous expression in mammalian cells and without the requirement of external excitation, it offers very little background signal, thus generally providing excellent signal to background for most assays. Previous profiling work to determine the prevalence of compounds that affect FLuc enzymatic activity (PubChem AID 411) identified that ~3% of the MLSMR library (then at ~72K) inhibited FLuc (Auld et al., 2008). […] Of the compounds identified in this profile that inhibited FLuc, 151 compounds were selected for further analysis, in an effort to better understand their mode of inhibiting FLuc. The assay described here was to determine the activity of the compounds in a cell-based firefly luciferase reporter gene assay originally designed to identify compounds that enchanced translational read-through of a FLuc cDNA that contained a premature stop codon (Auld et al., 2009; Auld et al., 2010). Compounds that enhance translational read-through or compounds that stabilize FLuc intracellularly are identified as active compounds in the assay.
NCGC Assay Protocol Summary: Reagents: Transient transfection of FlucUGA construct: TransFast Transfection Reagent (Promega #E2431); FLucUGA construct (refer to Auld et al., 2009) #GripTite 293 MSR Cell Line (Invitrogen #R795-07) #Complete growth media: DMEM (Invitrogen #11965), 10% HIFBS, 0.1mM MEM NEAA, 5mL/L pen-strep (of 5000U/mL stock), 600ug/mL Geneticin #Assay media: DMEM without phenol red (Invitrogen #21063), 5% charcoal-stripped HIFBS (Hyclone #SH30071.03), 0.1mM MEM NEAA In-house detection reagent: 300mM Tris-HCl, 300mM Trizma base, 300mM MgCl, 1% Triton-X100, 5mM DTT, 500uM Coenzyme A trilithium salt (Sigma #C3019),450uM ATP (Sigma #A7699), 1mM D-luciferin sodium salt monohydrate (Biosynth #L8240) Control compounds used were two known firefly luciferase inhibitors (3-(5-(3-chlorophenyl)-1,2,4-oxadiazol-3-yl)benzoic acid and 5-(2-fluorophenyl)-3-phenyl-1,2,4-oxadiazole), and DMSO. Assay Summary: Transient transfection of FlucUGA construct: Day 1: GripTite cells were plated in T175 flasks at a density of 1.75 x 10^7 cells/T175 flask in complete growth media without Geneticin and allowed to grow ON in a 37 degrees Celsius incubator. Day 2: Cells in T175 flask were transfected - with 10ug of DNA and 30uL Transfast in 12mL complete growth media without serum and without Geneticin for 4 hours at 37 degrees Celsius. After incubation, cells were trypsinized, spun down, and resuspended to a concentration of 3.3 x 10^5 cells/mL in assay media. 6uL of cells in assay buffer were dispensed at 2000cells/well (3.3 x 10^5 cells/mL) into Greiner solid-white TC-treated 1536-well plates using a Multidrop Combi (Thermo Fisher Scientific). Plates were incubated for one hour at 37 degree Celsius, 95% humidity, 5% CO2. These assay plates were then treated with 23nL of compound or DMSO using a Kalypsys pin tool, which allows for delivery of a 12-point titration of each compound to the assay plate, with a final compound concentration ranging from approximately ~38uM to 0.2nM. Assay plates were then incubated for 48 hours. After incubation, plates were washed three times with DPBS (7uL/well). After the third wash, 6uL of DPBS was added to each well. 3uL of 3X luciferase detection reagent was then added to each well using a flying reagent dispenser (FRD). After a 15 minute incubation to allow for cell lysis, luciferase activity was measured using a ViewLux CCD imager (PerkinElmer), with an average exposure time of 2-12 seconds.
Take `CC(=O)Nc1cccc(C(=O)Nc2ccccc2C(=O)O)c1`: the “activation (read-through/stabilization)” value is 6.03% (inactive). With `O=C(Nc1c(Cl)cc(Cl)cc1-c1nc2ccccc2s1)c1ccc(Br)o1`, the Potency is 3.18 µM (active).

Regarding `O=C(Nc1ccccc1C(=O)O)c1cccc(S(=O)(=O)Nc2ccc(Br)cc2)c1`, the “activation (read-through/stabilization)” value is 4.63% (inactive). Regarding `CCOc1ccc2nc(NC(=O)c3cccnc3)sc2c1`, the Potency was 14.2 µM (active). Regarding `Cc1ccc(C(=O)Nc2cccc(C(=O)O)c2)cc1S(=O)(=O)N1CCCCC1`, the Potency was 0.895 µM (active). For the molecule `COc1ccc2nc(NC(=O)CCc3nc(-c4ccccc4F)no3)sc2c1`, the “activation (read-through/stabilization)” value is 2.69% (inactive). Same read-out and setting: for `O=C(COC(=O)c1ccccc1[N+](=O)[O-])c1ccc2c(c1)OCO2` the value was 6.01% (inactive). For the molecule `O=C(O)c1ccc(NC(=O)c2cc(S(=O)(=O)N3CCCCC3)c(Cl)cc2Cl)cc1`, the “activation (read-through/stabilization)” value was -2.05% (inactive). Take `O=C(O)c1ccccc1NC(=O)c1ccccc1Nc1ccccc1`: the “activation (read-through/stabilization)” value is -0.386% (inactive).

With `CC(C)(C)NC(=O)c1ccccc1-c1nc2ccccc2s1`, the “activation (read-through/stabilization)” value is 0.938% (inactive). With `Cc1ccc(C(=O)Nc2cccc(C(=O)O)c2)cc1S(=O)(=O)N1CCCC1`, the Potency is 2 µM (active). With `O=C(Nc1ccccc1C(=O)O)c1ccc(NC(=O)C2CC2)cc1`, the “activation (read-through/stabilization)” value is 6.5% (inactive). Still for that read-out and setting: for `O=C(O)c1cccc(NC(=O)c2cccc(S(=O)(=O)N3CCc4ccccc43)c2)c1` the value was 27.6% (inactive).

`CCOc1ccc2nc(NC(=O)c3ccoc3C)sc2c1`: the Potency is 1.79 µM (active). With `Cc1ccc(C(=O)Nc2ccc(C(=O)O)cc2)cc1S(=O)(=O)Nc1ccccc1`, the “activation (read-through/stabilization)” value is -7.51% (inactive).

On to `COc1ccc(NS(=O)(=O)c2cccc(C(=O)Nc3ccccc3C(=O)O)c2)cc1`, for which the “activation (read-through/stabilization)” value is 10.6% (inactive). Still for that read-out and setting: then `COc1ccc(Br)cc1C(=O)Nc1ccc(C(=O)O)cc1`, with 7.8% (inactive); and `O=C(Nc1ccccc1C(=O)O)c1cccc(NC(=O)c2ccccc2Cl)c1`, with 6.67% (inactive). As for `CC(C)c1ccc(C(=O)Nc2ccc(-c3nc4ccccc4s3)c(Cl)c2)cc1`, the “activation (read-through/stabilization)” value was -5.34% (inactive).

Take `Cc1ccc2sc(-c3ccc(N)cc3)nc2c1`: the Potency was 1.59 µM (active). `Cc1cccc(C(=O)Nc2ccc(-c3nc4ccccc4s3)cc2Cl)c1`: the “activation (read-through/stabilization)” value was -2.98% (inactive). The same measure, in the same setting: for `COc1ccccc1C(=O)Nc1ccc(C(=O)Nc2ccccc2C(=O)O)cc1` the value was -1.15% (inactive); for `O=C(Cc1ccccc1)Nc1ccccc1C(=O)Nc1ccc(C(=O)O)cc1`, 2.61% (inactive). The same measure, in the same setting: then `O=C(Nc1ccccc1C(=O)O)c1ccccc1`, with 3.8% (inactive). Turning to `COc1ccc(-c2nc3ccccc3s2)cc1O`, the Potency was 5.65 µM (active). On the same count and under the same terms, then `C/C(=N\NC(=O)c1ccccc1NC(=O)c1ccc(Cl)cc1)c1ccncc1`, with 0.283 µM (active); and `Cc1ccc(C(=O)Nc2cccc(C(=O)O)c2)cc1`, with 4.49 µM (active). In the case of `O=C(Nc1ccccc1C(=O)O)c1cccc(S(=O)(=O)N2CCCC2)c1`, the “activation (read-through/stabilization)” value is -0.636% (inactive). Take `Nc1ccc(C(=O)Nc2ccccc2C(=O)O)cc1`: the “activation (read-through/stabilization)” value is 18.7% (inactive). As to `O=C(O)c1cccc(NC(=O)c2ccc(S(=O)(=O)c3ccccc3)cc2)c1`, the “activation (read-through/stabilization)” value is 19.9% (inactive). `Cc1ccc(NS(=O)(=O)c2ccc(Cl)c(C(=O)Nc3cccc(C(=O)O)c3)c2)cc1`: the “activation (read-through/stabilization)” value is 2.91% (inactive). Consider `Oc1ccc(-c2nc3ccccc3s2)c(O)c1`, for which the Potency is 10 µM (active). Regarding `COc1ccc2nc(NC(=O)c3ccc(NS(=O)(=O)c4cccs4)cc3)sc2c1`, the “activation (read-through/stabilization)” value is 22.3% (inactive).

Regarding `O=C(Nc1ccccc1C(=O)O)c1ccc(NC(=O)C2CCCCC2)cc1`, the “activation (read-through/stabilization)” value is 2.48% (inactive). The same measure, in the same setting: for `CC(C)Oc1ccc(C(=O)Nc2ccc(-c3nc4ccccc4s3)cc2)cc1` the value was 8.54% (inactive). With `Cc1ccc(C(=O)Nc2ccccc2C(=O)O)cc1S(=O)(=O)N1CCCCCC1`, the Potency is 14.2 µM (active). For `O=C(O)c1cccc(NC(=O)c2ccccc2NC(=O)c2ccco2)c1`, the “activation (read-through/stabilization)” value is 3.39% (inactive). For `O=C(Nc1ccc(Cl)cc1-c1nc2ccccc2s1)c1ccco1`, the “activation (read-through/stabilization)” value is 3.02% (inactive). Take `Nc1ccccc1-c1nc2ccccc2s1`: the Potency was 17.9 µM (active).

Consider `COc1ccc2nc(NC(=O)CCc3ccc(OC)c(OC)c3)sc2c1`, for which the “activation (read-through/stabilization)” value is 1.32% (inactive).
